# From PMC7862700, “An all-to-all approach to the identification of sequence-specific readers for epigenetic DNA modifications on cytosine”
# Assays:
# Experiment in all cases: DAPPL (digital affinity profiling via proximity ligation, sequencing); 10 mM Tris-HCl pH 7.5, 50 mM NaCl, 1 mM DTT, 4% glycerol, room temperature, 30 min; GST-TFs on glutathione beads, 16-mer random dsDNA library, 0.1% formaldehyde crosslink after washing; high values mean tight binding
# GABPA = target: T1, GABPA (Homo sapiens, UniProt Q06546 1-454); conditions: protein: recombinant; tags: N-terminal GST; dsDNA, one strand shown
# T1 sequence: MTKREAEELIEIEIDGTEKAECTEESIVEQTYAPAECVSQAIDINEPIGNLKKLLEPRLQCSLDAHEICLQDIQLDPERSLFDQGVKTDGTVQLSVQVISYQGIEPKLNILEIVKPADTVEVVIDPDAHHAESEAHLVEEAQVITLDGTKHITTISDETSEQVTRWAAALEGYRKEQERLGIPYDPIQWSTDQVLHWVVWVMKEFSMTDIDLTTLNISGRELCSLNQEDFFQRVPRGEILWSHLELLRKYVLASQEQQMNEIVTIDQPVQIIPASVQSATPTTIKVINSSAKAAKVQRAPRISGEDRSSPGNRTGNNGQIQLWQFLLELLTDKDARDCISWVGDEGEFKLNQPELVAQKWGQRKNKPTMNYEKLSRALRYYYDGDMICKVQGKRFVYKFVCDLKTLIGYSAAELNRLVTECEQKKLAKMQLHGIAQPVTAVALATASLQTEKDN
# Method in brief: (§1)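 GST fusions of human transcription factors were expressed in yeast and captured with glutathione beads. Once given DNA barcodes and pooled alongside a tag-only sample, they were incubated for 30 min at room temperature with 200 nmole of a random double-stranded 16-mer DNA library in Tris/NaCl/DTT/glycerol buffer, then washed, crosslinked (0.1% formaldehyde), proximity-ligated, PCR-amplified and sequenced on an Illumina NextSeq500. The binding signal of each hexamer is its read frequency for a factor divided by its frequency for the tag-only sample.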
# ERG = target: T2, ERG (Homo sapiens, UniProt P11308 1-479); conditions: protein: recombinant; tags: N-terminal GST; dsDNA, one strand shown
# T2 sequence: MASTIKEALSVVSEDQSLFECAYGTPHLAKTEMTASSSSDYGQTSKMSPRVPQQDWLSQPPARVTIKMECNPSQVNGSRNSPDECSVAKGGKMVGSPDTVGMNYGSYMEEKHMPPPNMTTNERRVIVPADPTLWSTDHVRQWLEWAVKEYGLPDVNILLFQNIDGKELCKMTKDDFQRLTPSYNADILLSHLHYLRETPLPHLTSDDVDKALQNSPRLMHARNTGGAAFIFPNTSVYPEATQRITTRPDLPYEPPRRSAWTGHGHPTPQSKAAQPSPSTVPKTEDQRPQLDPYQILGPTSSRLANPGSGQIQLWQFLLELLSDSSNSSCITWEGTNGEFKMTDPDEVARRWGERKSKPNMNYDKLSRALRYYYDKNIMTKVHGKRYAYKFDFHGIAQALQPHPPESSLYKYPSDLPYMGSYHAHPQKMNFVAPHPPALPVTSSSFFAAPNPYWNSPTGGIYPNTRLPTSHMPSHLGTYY
# Method in brief: as §1
# FEV = target: T3, FEV (Homo sapiens, UniProt Q99581 1-238); conditions: protein: recombinant; tags: N-terminal GST; dsDNA, one strand shown
# T3 sequence: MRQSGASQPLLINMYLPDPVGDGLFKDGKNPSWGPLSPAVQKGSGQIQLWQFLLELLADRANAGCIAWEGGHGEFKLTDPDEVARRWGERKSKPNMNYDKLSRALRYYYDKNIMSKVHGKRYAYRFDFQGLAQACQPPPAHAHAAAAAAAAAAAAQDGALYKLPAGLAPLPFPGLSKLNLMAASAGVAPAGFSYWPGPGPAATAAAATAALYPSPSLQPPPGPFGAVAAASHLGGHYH
# Method in brief: as §1
# HSF1 = HSF1 (Homo sapiens, UniProt Q00613 1-529); conditions: protein: recombinant; tags: N-terminal GST; chain copies: 3; dsDNA, one strand shown
# Method in brief: as §1
# SPIC = target: T4, SPIC (Homo sapiens, UniProt Q8N5J4 1-248); conditions: protein: recombinant; tags: N-terminal GST; dsDNA, one strand shown
# T4 sequence: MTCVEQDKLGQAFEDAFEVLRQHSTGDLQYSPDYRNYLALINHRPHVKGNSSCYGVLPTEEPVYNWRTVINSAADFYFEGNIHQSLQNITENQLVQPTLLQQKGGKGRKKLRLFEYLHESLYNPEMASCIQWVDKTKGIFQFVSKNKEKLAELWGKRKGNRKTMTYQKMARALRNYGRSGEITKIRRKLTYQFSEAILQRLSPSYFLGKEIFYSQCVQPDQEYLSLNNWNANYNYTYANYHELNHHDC
# Method in brief: as §1
# CRX = CRX (Homo sapiens, UniProt O43186 1-299); conditions: protein: recombinant; tags: N-terminal GST; dsDNA, one strand shown
# Method in brief: as §1
# ETV1 = ETV1 (Homo sapiens, UniProt P50549 1-477); conditions: protein: recombinant; tags: N-terminal GST; dsDNA, one strand shown
# Method in brief: as §1
# ERF = target: T5, ERF (Homo sapiens, UniProt P50548 1-548); conditions: protein: recombinant; tags: N-terminal GST; dsDNA, one strand shown
# T5 sequence: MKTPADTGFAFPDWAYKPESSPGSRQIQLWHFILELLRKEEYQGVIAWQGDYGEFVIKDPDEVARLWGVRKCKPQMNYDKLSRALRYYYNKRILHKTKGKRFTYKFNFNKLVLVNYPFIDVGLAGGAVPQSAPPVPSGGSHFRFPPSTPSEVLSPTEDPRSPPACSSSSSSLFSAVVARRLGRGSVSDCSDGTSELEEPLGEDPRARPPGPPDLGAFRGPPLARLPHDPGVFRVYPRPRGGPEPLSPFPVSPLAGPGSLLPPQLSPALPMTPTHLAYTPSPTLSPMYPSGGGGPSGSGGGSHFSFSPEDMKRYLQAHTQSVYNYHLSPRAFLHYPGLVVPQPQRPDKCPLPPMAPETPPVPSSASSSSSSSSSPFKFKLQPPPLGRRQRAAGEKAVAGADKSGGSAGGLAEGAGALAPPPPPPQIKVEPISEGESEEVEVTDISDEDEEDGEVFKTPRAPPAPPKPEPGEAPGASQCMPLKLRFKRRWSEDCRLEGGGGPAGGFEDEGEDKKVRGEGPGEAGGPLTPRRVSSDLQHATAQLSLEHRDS
# Method in brief: as §1
# ETV3L = target: T6, ETV3L (Homo sapiens, UniProt Q6ZN32 1-361); conditions: protein: recombinant; tags: N-terminal GST; dsDNA, one strand shown
# T6 sequence: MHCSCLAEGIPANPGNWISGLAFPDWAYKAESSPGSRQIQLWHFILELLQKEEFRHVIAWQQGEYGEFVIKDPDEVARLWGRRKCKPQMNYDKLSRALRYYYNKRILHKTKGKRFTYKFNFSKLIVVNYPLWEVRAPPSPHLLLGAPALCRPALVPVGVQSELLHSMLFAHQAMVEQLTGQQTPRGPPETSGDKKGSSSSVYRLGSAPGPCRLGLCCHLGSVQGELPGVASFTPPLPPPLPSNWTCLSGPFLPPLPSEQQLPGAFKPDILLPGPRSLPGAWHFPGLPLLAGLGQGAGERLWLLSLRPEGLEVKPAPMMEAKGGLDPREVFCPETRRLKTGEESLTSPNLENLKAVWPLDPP
# Method in brief: as §1
# ETS2 = target: T7, ETS2 (Homo sapiens, UniProt P15036 1-469); conditions: protein: recombinant; tags: N-terminal GST; dsDNA, one strand shown
# T7 sequence: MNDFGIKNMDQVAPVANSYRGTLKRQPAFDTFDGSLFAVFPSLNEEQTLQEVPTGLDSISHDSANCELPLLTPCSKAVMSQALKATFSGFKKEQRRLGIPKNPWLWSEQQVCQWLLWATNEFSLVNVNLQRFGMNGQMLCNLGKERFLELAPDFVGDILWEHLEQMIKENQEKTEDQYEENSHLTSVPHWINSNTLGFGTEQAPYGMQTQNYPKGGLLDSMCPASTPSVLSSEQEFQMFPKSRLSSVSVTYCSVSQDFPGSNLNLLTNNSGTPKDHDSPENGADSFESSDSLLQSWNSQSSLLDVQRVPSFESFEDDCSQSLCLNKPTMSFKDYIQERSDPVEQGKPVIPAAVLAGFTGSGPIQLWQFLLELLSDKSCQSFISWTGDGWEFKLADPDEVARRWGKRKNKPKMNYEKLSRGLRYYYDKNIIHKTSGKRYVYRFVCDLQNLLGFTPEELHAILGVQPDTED
# Method in brief: as §1
# ETV7 = target: T8, ETV7 (Homo sapiens, UniProt Q9Y603 1-341); conditions: protein: recombinant; tags: N-terminal GST; dsDNA, one strand shown
# T8 sequence: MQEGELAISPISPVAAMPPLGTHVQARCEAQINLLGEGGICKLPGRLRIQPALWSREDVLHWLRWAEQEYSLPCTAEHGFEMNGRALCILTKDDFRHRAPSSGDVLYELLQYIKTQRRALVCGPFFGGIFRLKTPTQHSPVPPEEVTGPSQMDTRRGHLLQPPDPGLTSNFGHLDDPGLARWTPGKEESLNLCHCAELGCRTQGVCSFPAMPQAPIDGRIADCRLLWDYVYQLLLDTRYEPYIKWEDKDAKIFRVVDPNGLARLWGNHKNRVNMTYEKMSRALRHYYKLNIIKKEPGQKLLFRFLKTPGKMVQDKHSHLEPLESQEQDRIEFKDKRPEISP
# Method in brief: as §1
# ELF1 = ELF1 (Homo sapiens, UniProt P32519 1-619); conditions: protein: recombinant; tags: N-terminal GST; dsDNA, one strand shown
# Method in brief: as §1
# ELK3 = target: T9, ELK3 (Homo sapiens, UniProt P41970 1-407); conditions: protein: recombinant; tags: N-terminal GST; dsDNA, one strand shown
# T9 sequence: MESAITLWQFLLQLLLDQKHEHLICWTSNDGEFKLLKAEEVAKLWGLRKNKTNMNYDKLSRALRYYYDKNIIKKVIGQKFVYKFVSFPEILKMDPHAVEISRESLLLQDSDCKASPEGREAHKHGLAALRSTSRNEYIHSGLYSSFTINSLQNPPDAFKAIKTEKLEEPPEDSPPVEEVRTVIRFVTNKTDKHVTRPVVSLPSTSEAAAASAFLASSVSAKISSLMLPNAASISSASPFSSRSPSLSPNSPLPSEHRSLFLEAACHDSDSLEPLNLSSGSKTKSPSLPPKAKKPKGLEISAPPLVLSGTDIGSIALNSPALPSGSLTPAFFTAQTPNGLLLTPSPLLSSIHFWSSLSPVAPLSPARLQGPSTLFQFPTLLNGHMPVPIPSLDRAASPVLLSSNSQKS
# Method in brief: as §1
# ETV6 = ETV6 (Homo sapiens, UniProt P41212 1-452); conditions: protein: recombinant; tags: N-terminal GST; dsDNA, one strand shown
# Method in brief: as §1
# Sequence of ETV1 (P50549 whole entry): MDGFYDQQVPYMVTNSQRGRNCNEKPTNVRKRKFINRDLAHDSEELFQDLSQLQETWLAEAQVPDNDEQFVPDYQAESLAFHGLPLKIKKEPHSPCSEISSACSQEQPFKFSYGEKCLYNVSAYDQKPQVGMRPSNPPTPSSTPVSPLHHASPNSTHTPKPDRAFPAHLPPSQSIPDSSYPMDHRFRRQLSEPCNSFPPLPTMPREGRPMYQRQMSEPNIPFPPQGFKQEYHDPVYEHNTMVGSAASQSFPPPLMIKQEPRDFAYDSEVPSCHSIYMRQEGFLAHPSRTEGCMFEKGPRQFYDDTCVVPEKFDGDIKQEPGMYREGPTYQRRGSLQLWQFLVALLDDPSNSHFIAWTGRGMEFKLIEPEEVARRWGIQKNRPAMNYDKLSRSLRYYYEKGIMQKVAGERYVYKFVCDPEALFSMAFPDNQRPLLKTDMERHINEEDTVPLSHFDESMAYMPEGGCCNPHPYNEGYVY
# Sequence of HSF1 (Q00613 whole entry): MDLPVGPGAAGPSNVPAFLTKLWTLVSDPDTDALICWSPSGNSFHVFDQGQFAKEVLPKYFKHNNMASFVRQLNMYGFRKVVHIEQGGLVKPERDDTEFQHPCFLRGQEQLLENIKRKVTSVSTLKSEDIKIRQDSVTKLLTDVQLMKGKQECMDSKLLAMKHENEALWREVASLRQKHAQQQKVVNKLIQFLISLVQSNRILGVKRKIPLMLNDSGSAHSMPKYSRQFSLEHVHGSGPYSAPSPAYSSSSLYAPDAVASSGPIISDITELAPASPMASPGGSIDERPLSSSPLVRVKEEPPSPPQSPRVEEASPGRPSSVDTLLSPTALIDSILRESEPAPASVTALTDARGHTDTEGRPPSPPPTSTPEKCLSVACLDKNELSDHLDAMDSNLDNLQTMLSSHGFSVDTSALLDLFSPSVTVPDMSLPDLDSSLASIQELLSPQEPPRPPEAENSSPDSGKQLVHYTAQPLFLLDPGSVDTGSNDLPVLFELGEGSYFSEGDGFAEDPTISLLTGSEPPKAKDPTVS
# Sequence of CRX (O43186 whole entry): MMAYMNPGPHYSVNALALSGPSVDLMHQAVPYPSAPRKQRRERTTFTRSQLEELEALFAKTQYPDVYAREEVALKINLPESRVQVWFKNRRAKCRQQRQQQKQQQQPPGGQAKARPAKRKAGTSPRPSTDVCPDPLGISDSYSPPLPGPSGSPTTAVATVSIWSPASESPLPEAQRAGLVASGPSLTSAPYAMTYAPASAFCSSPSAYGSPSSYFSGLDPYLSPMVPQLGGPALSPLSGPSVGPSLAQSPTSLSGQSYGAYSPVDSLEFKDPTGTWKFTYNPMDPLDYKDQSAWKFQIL
# Sequence of ETV6 (P41212 whole entry): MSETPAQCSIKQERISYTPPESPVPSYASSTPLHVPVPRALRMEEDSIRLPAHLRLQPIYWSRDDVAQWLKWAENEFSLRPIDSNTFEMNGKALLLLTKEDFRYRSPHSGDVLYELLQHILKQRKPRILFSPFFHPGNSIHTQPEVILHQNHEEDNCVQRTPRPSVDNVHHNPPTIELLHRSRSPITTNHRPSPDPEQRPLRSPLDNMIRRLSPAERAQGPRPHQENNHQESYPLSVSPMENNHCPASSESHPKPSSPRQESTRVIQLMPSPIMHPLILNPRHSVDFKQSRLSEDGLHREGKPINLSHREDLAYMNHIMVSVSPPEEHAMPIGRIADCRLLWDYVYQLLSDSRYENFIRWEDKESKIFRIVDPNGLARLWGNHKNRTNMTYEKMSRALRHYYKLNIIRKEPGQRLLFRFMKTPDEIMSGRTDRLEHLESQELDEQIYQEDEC
# Sequence of ELF1 (P32519 whole entry): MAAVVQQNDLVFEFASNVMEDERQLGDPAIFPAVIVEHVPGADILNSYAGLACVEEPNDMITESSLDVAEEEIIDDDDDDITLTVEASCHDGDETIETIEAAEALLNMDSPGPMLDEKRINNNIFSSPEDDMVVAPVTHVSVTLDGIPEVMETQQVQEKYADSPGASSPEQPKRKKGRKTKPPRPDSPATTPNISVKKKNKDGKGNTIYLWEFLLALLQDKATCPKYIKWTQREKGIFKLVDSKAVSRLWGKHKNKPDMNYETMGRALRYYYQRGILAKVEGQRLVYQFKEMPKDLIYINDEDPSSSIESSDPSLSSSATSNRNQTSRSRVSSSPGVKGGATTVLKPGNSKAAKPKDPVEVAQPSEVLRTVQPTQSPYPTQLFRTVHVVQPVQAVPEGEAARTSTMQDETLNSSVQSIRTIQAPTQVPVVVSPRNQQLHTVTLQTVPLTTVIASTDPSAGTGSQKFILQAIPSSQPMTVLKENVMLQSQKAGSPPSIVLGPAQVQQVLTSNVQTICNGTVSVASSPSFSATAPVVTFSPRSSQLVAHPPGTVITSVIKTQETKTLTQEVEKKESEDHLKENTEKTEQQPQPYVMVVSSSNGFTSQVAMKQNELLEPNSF
Sequence,binding signal (GABPA),binding signal (ERG),binding signal (FEV),binding signal (HSF1),binding signal (SPIC),binding signal (CRX),binding signal (ETV1),binding signal (ERF),binding signal (ETV3L),binding signal (ETS2),binding signal (ETV7),binding signal (ELF1),binding signal (ELK3),binding signal (ETV6)
TTAGGC,"1.02 fold enrichment (6-mer frequency, TF over GST control)","1.03 fold enrichment (6-mer frequency, TF over GST control)","1 fold enrichment (6-mer frequency, TF over GST control)","1.37 fold enrichment (6-mer frequency, TF over GST control)","1.08 fold enrichment (6-mer frequency, TF over GST control)","2.06 fold enrichment (6-mer frequency, TF over GST control)","1.03 fold enrichment (6-mer frequency, TF over GST control)","1.02 fold enrichment (6-mer frequency, TF over GST control)","1.01 fold enrichment (6-mer frequency, TF over GST control)","1.01 fold enrichment (6-mer frequency, TF over GST control)","1.16 fold enrichment (6-mer frequency, TF over GST control)",,,
TAGAAC,"1.03 fold enrichment (6-mer frequency, TF over GST control)",,"1 fold enrichment (6-mer frequency, TF over GST control)","2.74 fold enrichment (6-mer frequency, TF over GST control)","1 fold enrichment (6-mer frequency, TF over GST control)","1.43 fold enrichment (6-mer frequency, TF over GST control)","1.07 fold enrichment (6-mer frequency, TF over GST control)","1.02 fold enrichment (6-mer frequency, TF over GST control)",,,,"1.01 fold enrichment (6-mer frequency, TF over GST control)","1.03 fold enrichment (6-mer frequency, TF over GST control)","1.09 fold enrichment (6-mer frequency, TF over GST control)"
